Measured values as given in PubChem BioAssay.

Assay: E. coli DRC41 culture turbidity changes, primary screen, E. coli filamentation inducer project, strain DRC41, OD650, 48 h (AID 1152);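 also: E. coli MC1000 strain DRC41 lacking acrAB efflux pump and sulA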
Conditions: E. coli DRC41 (acrAB sulA), higher = more signal, called active from +8 up or from −8 down

z-score, inactive:
CCOC(=O)C[C@H]1[C@H](OC(=O)Cc2ccc3c(c2)OCO3)[C@@H](NC(=O)c2ccc3ccccc3n2)c2cc(OCCCO)ccc2N1C(=O)c1ccccc1 1.43
COc1ccc([Si](C)(C)[C@@H]2[C@@H](CC(=O)N(CCO)Cc3ccccc3)O[C@]3(C(=O)N(Cc4cccc(N5CCCCC5=O)c4)c4ccccc43)[C@H]2C)cc1 0.152
C=C[C@@H](OC)[C@H](OC(=O)Nc1ccc(OC)cc1)c1ccc(O)c(F)c1 0.308
CCCCCC1=C2CNC(C)(C(=O)OC)C=C2C(C)C1=O (configuration not stated) -1.81
O=C1NC(=O)C2C1C=CC(C(O)c1ccco1)N2Nc1ccc(Cl)cc1Cl (configuration not stated) -2.27
CCC#CCN(Cc1ccccc1Br)[C@H](/C=C/C1CC1)[C@@H](O)Cc1ccccc1 2.06
COc1ccc([Si](C)(C)[C@@H]2[C@@H](CC(=O)N3Cc4ccccc4C[C@H]3CO)O[C@]3(C(=O)N(Cc4ccc(N5C(=O)c6cccc7cccc5c67)cc4)c4ccccc43)[C@H]2C)cc1 -0.967
[N-]=[N+]=Nc1ccccc1C[C@@]1(C(=O)NCCN2CCOCC2)N=C(c2ccc(OCCCO)cc2)O[C@@H]1c1ccccc1N=[N+]=[N-] -0.374
CC1=C2[C@@H](CCc3ccccc3)OB(O)C[C@@H]2[C@@H]2C(=O)N(Cc3ccccc3)C(=O)[C@@H]2C1 -0.42
CC1CC/C=C\[C@H]2OC34C=CCN(Cc5ccccc5)C(=O)[C@H]3N(C(CO)C(C)C)C(=O)[C@@H]4C2C(=O)O1 (some centres not stated) 0.084
COc1cccc(C)c1NC(=O)O[C@H]1[C@H](OC(=O)Nc2ccc3c(c2)OCO3)[C@@H](OC(=O)Nc2ccc3c(c2)OCO3)[C@@H](OC)O[C@@H]1CO 0.132
Cc1ccccc1C(O)C1C=CC2C(=O)NC(=O)C2N1Nc1ccccn1 (configuration not stated) -0.908
CCCCC(=C=CC[C@H](O)c1ccc(OCCO)cc1)CCO -0.495
CC(c1ccccc1)C(O)C1C=CC2C(=O)N(C)C(=O)C2N1Nc1ccccc1 (configuration not stated) -1.14
C=CCC(OC(C)=O)[C@@H]1[C@@H](N(Cc2ccc(-c3cccc(C(F)(F)F)c3)o2)C(=O)Cc2ccc(OC)cc2)c2cc(OCCCO)ccc2N1C(=O)c1ccc(-c2ccccc2)cc1 (some centres not stated) -1.12
Cc1ccc(S[C@]2(C(=O)NC(C)C)CC(=O)N(Cc3cc(C(F)(F)F)cc(C(F)(F)F)c3)[C@@H]2c2ccc(CO)cc2)cc1 -0.16
CCOC(=O)C[C@H]1[C@H](OC(=O)c2cc3ccccc3oc2=O)[C@@H](NC(=O)CC(C)C)c2cc(OCCCO)ccc2N1C(=O)c1ccc2ccccc2n1 -0.618
COc1ccc(CCNC(=O)[C@@]2(c3ccc([N+](=O)[O-])cc3)CC(=O)N(C3CCCCC3)[C@@H]2c2ccc(CO)cc2)cc1 1.31
C[C@@H]1NC(=O)[C@@H](Cc2ccccc2)NC(=O)[C@@]23C(=O)N[C@@H](Cc4ccccc4)C2[C@H](C)[C@@]2(C)O[C@H]2C3/C=C/C/C=C\CNC1=O (some centres not stated) -1.02
CCC1=C2CN(Cc3ccccc3)[C@@H](C(=O)Cc3ccccc3)C2C=CCC1 (some centres not stated) 0.806
N#Cc1ccc(NN2C(C(O)c3ccc(Br)cc3)C=CC3C(=O)N(c4ccccc4)C(=O)C32)cc1 (configuration not stated) -0.922
OCCCC1=CC(c2ccc(CN3CCCC3)cc2)N(Cc2cc3c(cc2Br)OCO3)CC1 (configuration not stated) 0.0676
O=C(O)[C@@H]1C[C@@H]2C(=O)N3CCC[C@H]3C(=O)N2[C@@H]1c1ccc(O)cc1 2.3
CC(C)[Si]1(C(C)C)OCc2cc(-c3ccc(-c4ccc(Cl)c(Cl)c4)o3)nc(-c3ccccc3)c21 -0.618
COc1ccc([Si](C)(C)[C@@H]2[C@@H](CCO)O[C@]3(C(=O)N(Cc4ccccc4)c4ccc(N5C(=O)c6cccc7cccc5c67)cc43)[C@H]2C)cc1 0.487
C=C[C@H](C)[C@H](OC(=O)Nc1ccc(SC)cc1)c1ccc(OCCO)cc1 -1.79
CCOC(=O)C[C@H]1[C@H](OC(=O)c2cc3ccccc3oc2=O)[C@@H](NC(=O)c2ccc3ccccc3n2)c2cc(OCCCO)ccc2N1C(=O)Cc1ccc(OC)cc1 0.116
